Data published in article PMC4336329 (PLoS ONE, 2015).
Hit rate of the full screen: of about 310,000 compounds, about 14,000 (4.5%) showed an effect of 50% or more. Effects have a minus sign here. The entries come from a sample that favours strong results as a whole.

Target: human ether-à-go-go-related gene (hERG) potassium channel (human, UniProt Q12809)
Assay: primary screen, population patch clamp on CHO cells stably expressing hERG; higher = less effect of the substance
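Also: peak tail current of the secondary pulse compared with the same well before compound.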

human ether-à-go-go-related gene (hERG) potassium channel, sequence (Q12809 whole entry, looked up): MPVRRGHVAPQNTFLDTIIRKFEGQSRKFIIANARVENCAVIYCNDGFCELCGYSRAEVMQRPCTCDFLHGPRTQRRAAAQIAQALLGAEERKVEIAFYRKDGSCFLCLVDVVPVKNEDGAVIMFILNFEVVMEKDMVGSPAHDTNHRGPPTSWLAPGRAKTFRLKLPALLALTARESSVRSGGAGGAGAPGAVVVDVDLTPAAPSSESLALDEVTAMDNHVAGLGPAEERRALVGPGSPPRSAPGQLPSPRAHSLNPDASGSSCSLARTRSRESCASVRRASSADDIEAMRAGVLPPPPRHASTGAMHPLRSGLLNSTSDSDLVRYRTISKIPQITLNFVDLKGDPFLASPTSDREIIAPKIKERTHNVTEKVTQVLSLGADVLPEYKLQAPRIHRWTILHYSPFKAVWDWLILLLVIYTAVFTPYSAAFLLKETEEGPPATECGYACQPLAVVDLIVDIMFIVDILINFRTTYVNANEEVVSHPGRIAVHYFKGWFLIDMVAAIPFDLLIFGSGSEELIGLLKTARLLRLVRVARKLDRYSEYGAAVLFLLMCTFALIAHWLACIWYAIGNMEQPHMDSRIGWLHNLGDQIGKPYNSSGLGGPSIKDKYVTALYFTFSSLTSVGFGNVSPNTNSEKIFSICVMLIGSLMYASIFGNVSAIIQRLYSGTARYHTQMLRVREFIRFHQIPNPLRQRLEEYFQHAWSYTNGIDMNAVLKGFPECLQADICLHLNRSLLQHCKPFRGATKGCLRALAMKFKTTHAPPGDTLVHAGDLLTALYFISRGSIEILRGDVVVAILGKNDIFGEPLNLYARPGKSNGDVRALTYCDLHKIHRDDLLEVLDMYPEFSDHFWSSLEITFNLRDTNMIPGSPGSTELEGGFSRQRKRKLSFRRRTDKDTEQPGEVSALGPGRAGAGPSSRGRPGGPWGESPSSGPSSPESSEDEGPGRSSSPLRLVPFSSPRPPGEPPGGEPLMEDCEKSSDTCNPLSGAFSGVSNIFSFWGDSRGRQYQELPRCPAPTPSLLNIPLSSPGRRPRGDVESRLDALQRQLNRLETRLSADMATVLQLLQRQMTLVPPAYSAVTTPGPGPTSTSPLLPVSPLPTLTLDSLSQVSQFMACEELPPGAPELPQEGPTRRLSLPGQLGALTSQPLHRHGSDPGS

SMILES | hERG current change (%, negative = inhibition) at 10uM [%]
NS(=O)(=O)c1ccc(CCNC(=O)c2cc(-c3ccco3)nc3ccccc23)cc1 | -58.3
CCC(c1nnnn1Cc1ccc(F)cc1)N1CCN(C)CC1 (centres unmarked) | -1.38
Cc1ccc(S(=O)(=O)/C(C#N)=C/c2c(Oc3ccc(Cl)cc3)nc3c(C)cccn3c2=O)cc1 | 19.3
O=S(=O)(c1ccc(C(F)(F)F)cc1)N1CCCN(c2ccc(C(F)(F)F)cn2)CC1 | 5.3
COc1ccc(NC(=O)CN2CCN(c3ccccc3Cl)CC2)cc1 | -61.4
Cc1ccc(SC[C@H](Cc2ccccc2)N2CC[C@@H](C)CCC2=O)cc1 | -28.7
CCCN(CC1CC1)CC(O)c1ccccc1.O=C(O)C(=O)O (centres unmarked) | 4.51
N#CC1=C(N)Nc2ncnn2C1c1ccccc1 (centres unmarked) | 10.6
C(#Cc1ccccc1)C[N+]1(CC#Cc2ccccc2)CCCCC1.[Br-] | -55.8
Cn1cnnc1Sc1ccc(S(C)(=O)=O)cc1[N+](=O)[O-] | 13
CC(C)c1nnc(NC(=O)c2nc(S(=O)(=O)Cc3ccccc3F)ncc2Cl)s1 | -5.79
C=CCn1c(SCc2cccnc2)nnc1-c1ccncc1 | -1.49
Cc1nc2cc(-c3ccccc3)nn2c(C)c1CCC(=O)N1CCC2(CC1)OCCO2 | -47.2
Cl.c1ccc(CNc2nc(N3CCN(Cc4ccccc4)CC3)nc3ccccc23)cc1 | -65.9
COc1ccc(/C=C2\C(=O)c3ccccc3OC2c2ccccc2)cc1 (centres unmarked) | 7.66
CC(OC(=O)CSc1ccc([N+](=O)[O-])cc1)C(=O)NC1CC1 (centres unmarked) | -14.7
O=C(NC(=S)Nc1ccccc1N1CCCC1)c1ccc(-c2cccc([N+](=O)[O-])c2)o1 | -26.7
Cc1ccccc1-c1cc(C(=O)NCc2ccc3c(c2)OCO3)n(CC2CC(c3cccnc3)=NO2)n1 (centres unmarked) | -20.8
c1ccc(Cc2noc(CN3CCN(C4CCc5ccccc5C4)CC3)n2)cc1 (centres unmarked) | -81.2
COc1ccc(-n2c(-c3ccccc3)c[n+]3c2CCC3)cc1.[Br-] | -20.5
COc1ccccc1C1CCN(Cc2ccc3ccccc3c2)CC1 | -75
O=C1CC(N2CCN(CCc3ccccn3)CC2)C(=O)N1c1ccc(Cl)cc1 (centres unmarked) | -67.4

SMILES | hERG current change (%, negative = inhibition) at 10uM [%]
CC(=O)c1ccc(N2CCN(CC3CCCCC3)CC2)cc1 | -24
CC(C)CCNC(=O)Cn1c(=O)oc2cc(S(=O)(=O)N3CC(C)CC(C)C3)ccc21 (centres unmarked) | 13.3
CCOc1ccc(N2C(=O)C3C(c4ccc(O)cc4)NC(CCSC)(C(=O)OC)C3C2=O)cc1 (centres unmarked) | -12.3
O=C(CCC1N=C2c3ccccc3N=C(SCc3ccc(F)cc3)N2C1=O)NCc1ccco1 (centres unmarked) | -70.9
COCCn1c(CN2CCN(c3ccc(OC)cc3)CC2)nc2c1c(=O)n(C)c(=O)n2C | -9.23
NN/C(=C\[N+](=O)[O-])Nc1ccc(Cl)cc1 | 13.6
OC(C#CCCN1CCCCC1)(c1ccccc1)C1CCCCC1 (centres unmarked) | -46.3
CCc1nc2cc(Cl)c(Cl)cc2[nH]1 | 2.59
CCCn1c(=N)n(CCOc2ccc(OC)cc2)c2ccccc21 | -59.5
CCCN1CCC(=O)N([C@H](CSc2ccc(OC)cc2)Cc2ccccc2)CC1 | -70.5
O=C(O)C(=O)O.c1ccc(-c2ccccc2OCCCN2CCCCC2)cc1 | -74.6
COc1ccccc1Cn1c(=O)c2ccccc2n2c(SCc3csc(C)n3)nnc12 | -6.34
CCN(CC)C(=O)c1cn(-c2cccc(OC)c2)c(=O)c2ccccc12 | 9.66
CCc1ccc(NC(=O)CNS(=O)(=O)c2c(C)noc2C)cc1 | -2.28
C/C(=N\N1CCCCC1c1cccnc1)c1c(O)n(C2CCCCC2)c(=S)[nH]c1=O (centres unmarked) | 0.0734
COc1cc2[nH]c3c(=O)n(CCN4CCCCC4)cnc3c2cc1OC | 6.02
CC(CCN1CCN(CCO)CC1)c1ccccc1 (centres unmarked) | 9.32
Fc1cccc(Cc2noc(CN3CCOCC3)n2)c1 | 11.4
COc1ccc(Br)cc1C(=O)Nc1ccccc1-c1ccccc1 | -2.5
COc1ccc(-c2cc(=O)oc3c(C)c(OC(C)C(=O)NCc4ccccn4)ccc23)cc1 (centres unmarked) | -9.16
Cc1cc(C(=O)N2CCN(Cc3ccccc3)CC2)ccc1[N+](=O)[O-] | -32
CC(C)(C)NC(=O)C(Cc1ccccc1)NS(=O)(=O)c1cccc2nsnc12 (centres unmarked) | -1.39

SMILES | hERG current change (%, negative = inhibition) at 10uM [%]
CCOc1ccc(C(=O)C[n+]2ccc(C(=O)NCc3ccccc3)cc2)cc1.[Br-] | -36
CCOc1ccc(N/C(=N/c2nc(C)cc(C)n2)NC(C)=O)cc1 | -12.2
CN(C)C(C)(C)C#CCC(c1ccccc1)c1ccccc1.Cl | -55.9
CC(C)NCC(O)COc1ccc(Br)cc1.Cl (centres unmarked) | -30.3
CCC(C)NC(=S)N1CCN(C(c2ccccc2)c2ccccc2)CC1 (centres unmarked) | -59.6
O=C(CNS(=O)(=O)/C=C/c1ccccc1)OC1CCOC1=O (centres unmarked) | 15.9
CN1CCC(NC(=O)Cc2c(F)cccc2Cl)CC1 | -1.52
O=C(NC1CCCN(Cc2ccc(Cl)cc2)C1)c1ccccc1C(F)(F)F (centres unmarked) | -16.9
O=C(NCc1ccccc1F)c1cccc(S(=O)(=O)N2CCCCCC2)c1 | 7.87
COc1cc(-c2[nH]ncc2CN2CCSCC2)cc(OC)c1OC | -9.26
COc1ccc(C(=O)Nc2ccc(N3CCCCCC3)cc2)cc1S(=O)(=O)N1CCOCC1 | -40.1
O=C(Nn1c(C2CC2)nc2ccccc2c1=O)c1ccco1 | -8.14
CC(C)NC(=O)COc1coc(CN2CCN(C(=O)c3ccco3)CC2)cc1=O | 10.3
O=C(CCC1N=C2c3ccccc3N=C(SCC(=O)NCC3CCCO3)N2C1=O)NCc1ccc(F)cc1 (centres unmarked) | 2.89
O=[N+]([O-])c1ccc(N2CCN(Cc3cccc([N+](=O)[O-])c3)CC2)cc1 | -71.8
CCn1cc2nc(SCC(=O)Nc3ccc(F)cc3F)n(Cc3ccccc3)c(=O)c2n1 | -40
CCOc1ccccc1C1C(C#N)=C(N)Oc2cc(N)ccc21 (centres unmarked) | -5.58
O=C(Nc1ccc(S(=O)(=O)N2CCOCC2)cc1)c1ccc([N+](=O)[O-])o1 | -28.8
CCc1ccccc1NC(=O)Cc1cn(C)c2ccccc12 | 3.59
COc1cccc(NC(=O)CN(C)C(=O)CSCc2nc3scc(-c4cccs4)c3c(=O)[nH]2)c1 | -16.2
O=C(c1cc(-c2ccccc2Cl)nc2ccccc12)N1CCOCC1 | -6.68
COc1ccc(C)cc1Nc1n[n+](-c2ccccc2)c(-c2ccc(SC)cc2)s1.[Cl-] | -1.4

SMILES | hERG current change (%, negative = inhibition) at 10uM [%]
CCN(CC(=O)Nc1c(F)cccc1F)C(=O)Cc1ccccc1 | -1.53
COc1ccc(Cn2nnc3c(=O)[nH]c(C(=O)NCCc4ccc(F)cc4)nc32)cc1OC | 7.28
Cc1cnc(C(=O)OCC(=O)N=c2sccn2Cc2ccccc2Cl)cn1 | 10.1
N#C/C(=C/c1ccc(Sc2nc3ccccc3[nH]2)o1)c1cccc(Br)c1 | 21.3
COc1ccc(NC(=O)COc2cccc(-n3cnnn3)c2)cc1Cl | 24
Br.CCCCn1c(=N)n(CC(=O)c2ccc(Br)s2)c2ccccc21 | -52.8
C#CC[N+]1(CC#Cc2ccccc2)CCCCC1.[I-] | 2.16
Cl.OCCN1CCN(CC(O)COc2ccc(Cl)cc2)CC1 (centres unmarked) | -20.6
COc1ccccc1N=Nc1c(C)noc1C | 10.6
Cc1ccc2c(c1)C1CN(C)CCC1N2C(=S)Nc1cccnc1 (centres unmarked) | -14
COc1ccc(S(=O)(=O)Nc2ccc(C(F)(F)F)cc2)cc1OC | -12.4
CCCc1cc(=O)[nH]c(SCC(=O)Nc2nonc2N)n1 | -5.4
O=C(NCCCN1CCOCC1)c1cnn2c(-c3ccccc3)cc(-c3ccccc3)nc12 | -41.3
CC(C)NC(=O)Cn1c(SCC(=O)c2ccc(F)cc2)nc2ccccc21 | 6.27
CCC(C)NC(=O)Cn1c(=O)sc2ccccc21 (centres unmarked) | 4.15
O=C(NNC1=NS(=O)(=O)c2ccccc21)c1cccc([N+](=O)[O-])c1 | 15
COc1ccc(-n2nnnc2SCc2nc3ccccc3s2)cc1 | -5.94
O=C(NCc1ccc(Cl)cc1)c1cc2c(s1)CS(=O)(=O)C2 | -15.1
COc1ccc(OC)c(/C=N/NC(=O)c2ccc[n+](CC(=O)c3ccccc3)c2)c1 | 15.3
Cc1ccc(Nc2nc(-c3ccc(F)cc3)cs2)nc1 | 17.1
